This passage reports inhibition results from PubChem BioAssay.

In test [1] the target is Nuclear receptor coactivator 3 (Homo sapiens) (UniProt Q9Y6Q9). As to the kind of experiment: SRC3 coactivator transcriptional activity inhibitors, confirmation, cell-based, luminescence, quadruplicate (AID 588792;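 active means mean inhibition over 43.08%, the solvent-only control mean plus 3 SD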;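 further: 0% = DMSO treated cells and 100% = gossypol at 36 µM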). As to conditions: HEK293 GAL4-SRC3 luciferase reporter, at 3.6 µM, hits give high values. (Reporter assays use an easily measured gene product as a stand-in for the process of interest.)
Nuclear receptor coactivator 3 (Homo sapiens), sequence (Q9Y6Q9 whole entry, looked up, the tested form may be a part): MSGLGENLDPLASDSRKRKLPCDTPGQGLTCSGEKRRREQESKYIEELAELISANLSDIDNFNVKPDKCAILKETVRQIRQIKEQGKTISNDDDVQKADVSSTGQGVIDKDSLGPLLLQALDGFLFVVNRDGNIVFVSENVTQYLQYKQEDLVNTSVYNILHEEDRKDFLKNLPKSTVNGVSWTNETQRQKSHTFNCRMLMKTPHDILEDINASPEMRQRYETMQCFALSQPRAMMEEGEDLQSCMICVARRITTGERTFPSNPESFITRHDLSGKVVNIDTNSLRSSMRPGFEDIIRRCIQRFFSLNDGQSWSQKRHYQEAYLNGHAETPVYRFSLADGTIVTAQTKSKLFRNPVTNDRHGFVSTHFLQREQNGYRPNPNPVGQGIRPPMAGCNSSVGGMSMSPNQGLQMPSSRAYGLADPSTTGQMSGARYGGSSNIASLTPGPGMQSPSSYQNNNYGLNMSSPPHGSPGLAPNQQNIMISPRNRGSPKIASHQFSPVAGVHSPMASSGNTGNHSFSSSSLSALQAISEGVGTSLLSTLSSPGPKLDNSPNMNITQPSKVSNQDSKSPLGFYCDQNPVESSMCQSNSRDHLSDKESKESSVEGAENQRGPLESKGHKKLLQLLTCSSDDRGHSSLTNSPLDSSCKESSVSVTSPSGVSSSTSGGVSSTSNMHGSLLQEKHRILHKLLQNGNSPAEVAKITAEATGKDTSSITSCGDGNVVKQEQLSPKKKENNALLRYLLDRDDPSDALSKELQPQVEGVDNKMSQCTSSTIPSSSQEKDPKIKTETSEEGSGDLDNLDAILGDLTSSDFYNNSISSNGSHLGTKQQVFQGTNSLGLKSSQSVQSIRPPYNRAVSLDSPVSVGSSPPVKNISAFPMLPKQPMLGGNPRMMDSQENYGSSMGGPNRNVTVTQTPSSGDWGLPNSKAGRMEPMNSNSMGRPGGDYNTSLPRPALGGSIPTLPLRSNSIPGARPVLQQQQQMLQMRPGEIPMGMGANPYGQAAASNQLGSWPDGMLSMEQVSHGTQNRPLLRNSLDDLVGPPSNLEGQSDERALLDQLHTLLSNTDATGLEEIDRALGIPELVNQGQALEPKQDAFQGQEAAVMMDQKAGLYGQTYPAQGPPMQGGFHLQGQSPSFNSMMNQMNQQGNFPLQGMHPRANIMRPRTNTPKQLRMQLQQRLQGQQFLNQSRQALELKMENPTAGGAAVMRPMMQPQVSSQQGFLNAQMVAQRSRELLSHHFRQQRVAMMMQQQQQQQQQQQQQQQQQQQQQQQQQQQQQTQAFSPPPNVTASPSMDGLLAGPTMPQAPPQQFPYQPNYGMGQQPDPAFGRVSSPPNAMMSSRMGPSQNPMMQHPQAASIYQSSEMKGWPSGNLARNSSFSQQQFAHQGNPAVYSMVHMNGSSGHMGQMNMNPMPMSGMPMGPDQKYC

Test [2] relates to transactivating tegument protein VP16 (Human herpesvirus 1), Gal4-VP16 luciferase reporter. As to the kind of experiment: VP16 transactivation inhibitors, counter-screen for SRC3 inhibitor project, cell-based, luminescence, high throughput (AID 588794; in the data active means inhibition above about 30%). The settings on record: mammalian cells, VP16-driven luciferase reporter luminescence; at 3.6 µM; hits give high values.
The target in test [3] is Nuclear receptor coactivator 1 (Homo sapiens) (UniProt Q15788). As to the kind of experiment: SRC1 coactivator transcriptional activity inhibitors, confirmation, cell-based, luminescence, quadruplicate (AID 588820).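 Further: 0% = DMSO wells and 100% = gossypol 36 µM treated wells.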 As to conditions: HEK293 GAL4-SRC1 luciferase reporter, at 3.6 µM, hits give high values.
Nuclear receptor coactivator 1 (Homo sapiens), sequence (Q15788 whole entry, looked up, the tested form may be a part): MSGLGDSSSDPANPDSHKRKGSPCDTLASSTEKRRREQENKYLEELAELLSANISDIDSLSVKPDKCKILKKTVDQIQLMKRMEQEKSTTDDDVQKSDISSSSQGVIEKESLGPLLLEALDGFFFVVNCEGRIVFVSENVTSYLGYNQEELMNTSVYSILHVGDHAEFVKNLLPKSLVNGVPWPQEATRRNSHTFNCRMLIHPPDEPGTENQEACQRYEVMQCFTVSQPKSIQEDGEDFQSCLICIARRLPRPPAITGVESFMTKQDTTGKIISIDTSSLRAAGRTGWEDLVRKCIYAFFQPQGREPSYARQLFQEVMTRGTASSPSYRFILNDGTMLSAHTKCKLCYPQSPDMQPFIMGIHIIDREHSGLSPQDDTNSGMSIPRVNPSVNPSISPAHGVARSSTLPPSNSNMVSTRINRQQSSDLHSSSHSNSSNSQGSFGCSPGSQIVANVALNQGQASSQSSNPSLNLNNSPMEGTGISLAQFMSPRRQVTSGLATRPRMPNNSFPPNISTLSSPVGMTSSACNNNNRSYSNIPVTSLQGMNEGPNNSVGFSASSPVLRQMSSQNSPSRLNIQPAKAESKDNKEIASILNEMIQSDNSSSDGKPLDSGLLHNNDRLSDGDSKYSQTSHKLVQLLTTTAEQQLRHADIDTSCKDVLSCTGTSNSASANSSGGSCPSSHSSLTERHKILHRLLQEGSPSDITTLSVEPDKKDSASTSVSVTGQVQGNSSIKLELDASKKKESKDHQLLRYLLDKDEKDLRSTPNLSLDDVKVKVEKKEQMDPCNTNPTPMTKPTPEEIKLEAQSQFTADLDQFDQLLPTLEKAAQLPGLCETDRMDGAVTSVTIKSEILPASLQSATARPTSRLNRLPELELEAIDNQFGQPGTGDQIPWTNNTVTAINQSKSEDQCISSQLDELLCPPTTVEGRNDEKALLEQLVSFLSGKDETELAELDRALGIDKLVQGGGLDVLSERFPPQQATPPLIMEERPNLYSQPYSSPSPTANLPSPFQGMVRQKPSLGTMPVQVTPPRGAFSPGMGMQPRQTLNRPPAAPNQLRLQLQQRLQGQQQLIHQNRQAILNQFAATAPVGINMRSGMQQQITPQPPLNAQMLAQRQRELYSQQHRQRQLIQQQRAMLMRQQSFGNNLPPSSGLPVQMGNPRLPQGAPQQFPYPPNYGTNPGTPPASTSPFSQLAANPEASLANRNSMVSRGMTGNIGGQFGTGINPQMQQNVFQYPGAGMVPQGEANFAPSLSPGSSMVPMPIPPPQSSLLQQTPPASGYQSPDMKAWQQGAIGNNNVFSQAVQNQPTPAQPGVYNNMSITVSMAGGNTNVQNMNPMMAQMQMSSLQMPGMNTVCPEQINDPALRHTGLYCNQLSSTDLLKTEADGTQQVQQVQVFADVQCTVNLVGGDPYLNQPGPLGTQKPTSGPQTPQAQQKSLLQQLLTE
Test [4] can be described thus: VP16 transactivation inhibitors, counter-screen for SRC1 inhibitor project, cell-based, luminescence, high throughput (AID 588824; in the data active means inhibition above about 25%). The settings on record: cell-based VP16 transactivation luciferase luminescence; at 3.6 µM; hits give high values. On the technique in general: A counterscreen serves to expose hits that act by an unwanted route or on another target.
Test [5] concerns transactivating tegument protein VP16 (Human herpesvirus 1). As to the kind of experiment: VP16 transactivation reporter inhibitors, counter-screen for SRC2 inhibitor project, cell-based, luminescence, single concentration (AID 652007; in the data active means inhibition above about 36%). As to conditions: cell-based VP16 transactivation luciferase reporter, at 8.9 µM, hits give high values.
Test [6] deals with Nuclear receptor coactivator 2 (Homo sapiens) (UniProt Q15596). As to the kind of experiment: SRC2 coactivator transcriptional activity inhibitors, confirmation, cell-based, luminescence, HEK293, triplicate (AID 652008;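 active means mean inhibition above 46.5%, the solvent-only control mean plus 3 SD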;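 further: 0% = DMSO-treated cells and 100% = Gossypol at 36 µM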). As to conditions: HEK293 GAL4-SRC2 luciferase reporter, at 8.9 µM, hits give high values.
Nuclear receptor coactivator 2 (Homo sapiens), sequence (Q15596 whole entry, looked up, the tested form may be a part): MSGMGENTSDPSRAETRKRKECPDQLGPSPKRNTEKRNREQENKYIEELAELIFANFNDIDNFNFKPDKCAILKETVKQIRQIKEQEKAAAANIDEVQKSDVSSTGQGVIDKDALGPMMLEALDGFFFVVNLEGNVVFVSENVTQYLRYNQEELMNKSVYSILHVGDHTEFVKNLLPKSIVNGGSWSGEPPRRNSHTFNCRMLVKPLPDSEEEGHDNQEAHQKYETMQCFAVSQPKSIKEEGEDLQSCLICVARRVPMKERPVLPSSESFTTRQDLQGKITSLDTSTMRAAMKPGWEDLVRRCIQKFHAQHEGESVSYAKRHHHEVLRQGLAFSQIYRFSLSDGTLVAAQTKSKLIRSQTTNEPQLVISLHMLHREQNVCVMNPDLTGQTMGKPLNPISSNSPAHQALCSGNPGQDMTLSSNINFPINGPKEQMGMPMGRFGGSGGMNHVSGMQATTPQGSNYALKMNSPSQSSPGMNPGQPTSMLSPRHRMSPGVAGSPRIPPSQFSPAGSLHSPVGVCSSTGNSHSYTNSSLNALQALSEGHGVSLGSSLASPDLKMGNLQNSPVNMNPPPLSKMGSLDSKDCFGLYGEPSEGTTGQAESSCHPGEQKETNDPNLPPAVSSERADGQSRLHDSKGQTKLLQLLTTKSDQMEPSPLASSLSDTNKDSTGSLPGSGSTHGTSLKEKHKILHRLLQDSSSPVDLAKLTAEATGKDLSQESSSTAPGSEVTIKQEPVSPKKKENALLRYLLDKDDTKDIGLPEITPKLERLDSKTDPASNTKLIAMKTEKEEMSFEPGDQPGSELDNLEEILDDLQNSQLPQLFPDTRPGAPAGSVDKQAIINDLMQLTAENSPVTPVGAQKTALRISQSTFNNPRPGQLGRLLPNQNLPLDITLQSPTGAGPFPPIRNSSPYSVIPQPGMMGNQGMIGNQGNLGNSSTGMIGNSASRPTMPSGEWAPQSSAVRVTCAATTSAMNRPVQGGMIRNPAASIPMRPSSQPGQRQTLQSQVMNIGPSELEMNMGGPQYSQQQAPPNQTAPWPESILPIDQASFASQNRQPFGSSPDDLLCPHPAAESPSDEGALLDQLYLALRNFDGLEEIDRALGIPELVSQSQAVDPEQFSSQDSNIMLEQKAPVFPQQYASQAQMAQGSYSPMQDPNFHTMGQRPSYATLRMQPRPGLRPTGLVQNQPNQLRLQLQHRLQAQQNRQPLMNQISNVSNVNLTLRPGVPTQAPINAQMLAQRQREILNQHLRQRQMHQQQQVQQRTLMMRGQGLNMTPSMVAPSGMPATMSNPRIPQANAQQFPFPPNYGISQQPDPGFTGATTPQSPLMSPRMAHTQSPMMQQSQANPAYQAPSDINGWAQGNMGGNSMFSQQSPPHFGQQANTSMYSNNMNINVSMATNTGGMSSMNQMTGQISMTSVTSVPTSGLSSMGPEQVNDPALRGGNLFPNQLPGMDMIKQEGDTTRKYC
Test [7] is described as follows: StAR promoter reporter inhibitors, counter-screen for LRH-1 inverse agonist project, cell-based, luminescence, high throughput (AID 651611; in the data active means inhibition above about 28%). As to conditions: StAR promoter luciferase reporter counterscreen, at 3.6 µM, hits give high values.
Test [8] concerns the target Nuclear receptor subfamily 5 group A member 2 (Homo sapiens) (UniProt O00482). Put plainly: LRH-1 (NR5A2) inverse agonists, retest, confirmation, cell-based, luminescence (AID 651613; in the data active means inhibition above about 42%;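 further: HEK293T cells co-transfected with LRH-1 and StAR promoter luciferase reporter; 0% = vehicle wells and 100% = parental cells lacking receptor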). The settings on record: cell-based LRH-1 luciferase reporter, inverse agonism; at 3.6 µM; hits give high values.
In test [9] the target is Steroidogenic factor 1 (Homo sapiens) (UniProt Q13285). As to the kind of experiment: SF1 (NR5A1) inverse agonists, counter-screen for LRH-1 inverse agonist project, cell-based, luminescence, high throughput (AID 651614; in the data active means inhibition above about 44%;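 further: cells cotransfected with StAR promoter reporter and SF1 expression vector; 0% = vehicle on cells with receptor and 100% = vehicle on cells lacking receptor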). As to conditions: cell-based SF1 luciferase reporter, at 3.6 µM, hits give high values.
Test [10] in a line: VP16 transactivation reporter inhibitors, counter-screen for LRH-1 inverse agonist project, cell-based, luminescence, high throughput (AID 651615; in the data active means inhibition above about 33%). The settings on record: Gal4-VP16 luciferase reporter cells, at 3.6 µM, hits give high values.

Several values for one entry are separate records, joined by “and”; a condition that tells them apart may be missing. Equal values may be shown once. Unmarked numbers belong to inactive results. Activity calls are given as the source filed them.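 How the source made its calls, unless noted: active means mean inhibition above 46.68%, the untreated control wells mean plus 3 SD; inactive means the rest.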

Nuclear receptor subfamily 5 group A member 2 (Homo sapiens), sequence (O00482 whole entry, looked up): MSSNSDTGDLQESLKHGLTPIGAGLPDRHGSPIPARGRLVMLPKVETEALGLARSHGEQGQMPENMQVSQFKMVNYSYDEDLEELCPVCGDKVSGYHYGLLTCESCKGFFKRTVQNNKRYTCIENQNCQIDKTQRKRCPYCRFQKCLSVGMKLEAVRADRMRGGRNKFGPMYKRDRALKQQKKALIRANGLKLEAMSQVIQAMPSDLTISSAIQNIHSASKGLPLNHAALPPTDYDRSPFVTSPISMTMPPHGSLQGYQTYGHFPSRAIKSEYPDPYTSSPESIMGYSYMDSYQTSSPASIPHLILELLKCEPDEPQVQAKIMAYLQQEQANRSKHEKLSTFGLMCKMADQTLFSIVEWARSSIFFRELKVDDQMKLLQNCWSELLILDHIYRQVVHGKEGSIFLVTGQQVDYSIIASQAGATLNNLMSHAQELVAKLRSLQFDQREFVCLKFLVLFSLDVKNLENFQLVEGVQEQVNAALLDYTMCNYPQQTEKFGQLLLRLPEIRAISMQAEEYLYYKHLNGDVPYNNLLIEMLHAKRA

By inhibition is commonly meant the relative decrease from the control value, in per cent. `CCCC(=O)NC(c1ccc(Cl)cc1Cl)c1ccc2cccnc2c1O` (stereo not given): the inhibition is 34.5% in [1]; 28.6% in test [2]; 45.7% in [3]; 48% (active) in [4]; 0.83% in test [5]; 17.2% in [6].

For the compound `COc1ccc2[nH]c(=O)c3c(c2c1)OC(C)(C)C=C3`, the inhibition in test [1] was 77.6% (active); in test [2] it was 41.7% (active); in [3] it was 69.9% (active); in [4], 44% (active); in [5], 9.64%; in test [6], 51.3% (active).

`CCN(CC)c1ccc(C(=C2C=CC(=[N+](CC)CC)C=C2)c2ccccc2)cc1`: the inhibition in test [1] is 95.5% (active); in test [2], 95.9% (active); in test [3], -95%; in [4], 94.3% (active); in test [7], 97.7% (active); in test [8], 109% (active). The inhibition in test [9] is 99.1% (active); in test [10], 98.7% (active); in test [5], 98.3% (active); in test [6] it was 99.5% (active).

As for `CC(=O)c1sc(NC(=O)C2(F)C(F)(F)C(F)(F)C(F)(F)C(F)(F)C2(F)F)nc1C`, the inhibition in test [1] was 66.5% (active); in [2], 79% (active); in test [3], 60.4% (active); in [4] it was 84.5% (active); in [5], 4.16%; in test [6] it was 23.9%.

Consider `Nc1ncnc(N2CCc3ccccc32)c1[N+](=O)[O-]`, for which the inhibition was 85.4% (active) in [1]; 61.3% (active) in test [2]; 75.9% (active) in test [3]; 61.2% (active) in [4]; 9.34% in [5]; 55.2% (active) in test [6].

For the compound `Cc1ccc(Sc2c(C=O)c3ccccc3n2C)cc1`, the inhibition is 63.2% (active) in test [1]; 42.4% (active) in [2]; 54% (active) in test [3]; 46.9% (active) in [4]; 7.13% in test [5]; 42.5% in test [6].

Regarding `CC1CCc2nc(NC(=O)C3COc4ccccc4O3)sc2C1` (stereo not given), the inhibition in [1] was 9.01%; in test [2] it was -11.5%; in [3], -134%; in [4], -51.9%; in test [5] it was -16.9%; in test [6], 36.4%.

As to `c1ccc(CNc2ncnc3ccccc23)cc1`, the inhibition in test [1] is 47% (active); in [2], 44.9% (active); in test [3], 17.6% and 34.3%; in [4] it was 34.9% (active) and 44% (active); in test [5] it was 14%; in [6], 48.8% (active).

Consider `CC1(Cc2ccc(Cl)cc2)C(=O)Nc2ccc(-c3cccnc3)cc21` (stereo not given), for which the inhibition was 73.7% (active) in test [1]; 49.3% (active) in test [2]; 59.2% (active) in [3]; 52.8% (active) in [4]; 6.39% in test [5]; 53.2% (active) in test [6].

Consider `Clc1ccc(-c2csc(=Nc3cccnc3)n2CCCn2ccnc2)cc1Cl`, for which the inhibition was 53.9% (active) in test [1]; 35.4% (active) in test [2]; 49.7% (active) in test [3]; 39% (active) in [4]; 15.6% in test [5]; 63.7% (active) in test [6].

Turning to `CN(Cc1nccs1)C(=O)c1cc(COc2cccc3cnccc23)on1`, the inhibition in [1] is 27.5%; in [2], 36.1% (active); in [3], 19.8%; in [4] it was 34.7% (active); in test [5], 16.6%; in test [6], 51.8% (active).

On to `Cc1ccccc1C(=O)N1CCN(c2ccc(NC(=O)c3ccc4c(c3)OCCO4)cc2)CC1`, for which the inhibition is 25.7% in test [1]; 43% (active) in test [2]; 32.2% in test [3]; 41.5% (active) in [4]; 34.3% in test [5]; 45.5% in test [6].

Regarding `COc1ccc(CC(=O)Nc2cccc(-c3nnc(-c4ccccc4)o3)c2)cc1OC`, the inhibition in test [1] was 10.5%; in test [2], 32.9% (active); in [3] it was -12.5%; in [4], 41.1% (active); in test [5] it was 27.1%; in test [6], 68.5% (active).

For the compound `O=C(CCCN1C(=O)/C(=C/c2ccccc2Cl)SC1=S)NNC(=O)c1ccncc1`, the inhibition in test [1] was 14.7%; in test [2], 8.23%; in test [3] it was 10.8%; in [4], 10.8%; in test [5] it was 40.6% (active); in [6] it was 65.4% (active).

`c1cc2c(cc1C1=NNC(=NC3CC3)SC1)OCCO2`: the inhibition in test [1] was 52.8% (active); in [2] it was 46.4% (active); in test [3] it was 15.5%; in test [4] it was 38% (active); in test [5], 59.7% (active); in test [6], 79.5% (active).

With `CC(C)(CO)CNc1ccn2nccc2n1`, the inhibition in test [1] was 49.3% (active); in test [2], 35.4% (active); in [3], 67.4% (active); in test [4], 41% (active); in test [5] it was -7.15%; in test [6], 27.5%.

Consider `Cc1ccc(/C=C2\SC(=S)N(CCCC(=O)NNC(=O)c3ccccc3O)C2=O)cc1`, for which the inhibition in [1] is 73.3% (active); in test [2], 53.6% (active); in test [3], 74.7% (active); in [4] it was 58.3% (active); in test [5], 92.8% (active); in test [6], 95.4% (active).

As to `Nc1ccc2c(c1)OC1(CCCC1)O2`, the inhibition in test [1] was 10.9%; in test [2], 4.56%; in [3] it was -18.7%; in [4] it was 15.4%; in test [5], -13%; in [6], 45.4%.

Consider `CC(C)(C)c1ccc(C(=O)NC(=S)Nc2nc3c(s2)CCCC3)cc1`, for which the inhibition in [1] was 20.4%; in [2] it was -9.66%; in [3], -33.4%; in test [4], -47.4%; in test [5] it was 0.2%; in [6], 34.8%.

Regarding `Cc1ccc2nc(-c3ccccc3)cn2c1`, the inhibition in test [1] was 21.2%; in [2], -9.75%; in test [3], -44.9%; in test [4], -21.6%; in [5], 19.2%; in test [6], 51.8% (active).

For `CCCCN(c1ccccc1)c1ncnc(N)c1[N+](=O)[O-]`, the inhibition in test [1] is 72.2% (active); in test [2] it was 57.6% (active); in test [3] it was 64.5% (active); in test [4] it was 48.5% (active); in test [5] it was 17.4%; in [6], 44.7%.
